Consider 39 compounds from ChEMBL document CHEMBL3988442, “University of Dundee, Small-Polar-MMV Screening Library” (2021).

The assay deals with AMP-activated protein kinase, AMPK (Homo sapiens) (UniProt P54646+O43741+P54619+Q9UGJ0+Q9Y478+Q13131+Q9UGI9). The assay can be described thus: AMP-dependent Kinase enzyme assay. An in vitro enzyme assay that detects ADP turnover that is directly proportional to AMPK activity. This uses naive AMPK that is activated during the assay with MK-8722. To be noted: 30 µM. It counts as functional. Also on record: scale not given: direction of the effect not stated beside the values.
As for `CN(Cc1ncc(-c2ccccc2C(=O)O)s1)c1ncccn1`, the Percent Effect is -8.09%.

`CN(C)Cc1cnn(-c2ccccc2C(=O)NCCC2CCCN2C)c1` (centres undefined): the Percent Effect came out at 5.44%.

For the compound `Cc1cnc(N2CCN(C(C)C(N)=O)CC2)nc1` (centres undefined), the Percent Effect is -0.289%.

As for `CCCc1ccc(CN2CCC3(CCC(=O)N(CCCOC)C3)CC2)o1`, the Percent Effect amounted to 4.14%.

Take `CN(C(=O)c1ccc2c(c1)nc(N1CC[C@H](O)C1)n2C)C1CCSCC1`: the Percent Effect was found to be 9.79%.

`NC(=O)c1ccc(NC(=O)N2CCN(c3cccs3)CC2)c(F)c1`: the Percent Effect stood at 2.09%.

`Cc1ccc(C2(O)CCN(C(=O)CCn3ccc(=O)[nH]c3=O)CC2)nc1`: the Percent Effect came out at 1.66%.

Consider `Cc1cnc(CCNC(=O)NCCc2ccc(O)cc2)s1`, for which the Percent Effect is 38.4%.

`Cc1noc(C)c1C(=O)N[C@@H]1CC[C@@H](Oc2ccccc2)[C@@H]1O`: the Percent Effect came to 18.4%.

`COc1ccc(OCCNC(=O)CN(C)Cc2nnc(C)n2C)cc1`: the Percent Effect was found to be 7.86%.

In the case of `Cc1ccc(C(=O)NC2CCN(C)CC2)cc1N(C)S(C)(=O)=O`, the Percent Effect was -1.82%.

In the case of `Cc1cc(C(=O)N2CC[C@@]3(O)CCN(S(C)(=O)=O)C[C@H]3C2)c(C)n1C`, the Percent Effect was 3.49%.

Take `Cc1cc(NCCNc2cccnc2)nc(N)n1`: the Percent Effect is -11.6%.

On to `CC1CCN(Cc2ccccc2CNC(=O)C2CNC(=O)N2)CC1` (centres undefined), for which the Percent Effect is -1.18%.

In the case of `C=Cn1ncc(CN2CCC(c3ncc(Cl)cc3S(C)(=O)=O)CC2)c1C`, the Percent Effect was -0.153%.

With `Cc1cc(=O)n(CCNC(=O)c2ccccc2Cl)cn1`, the Percent Effect is -4.73%.

Turning to `CCc1ccc2nc(C)cc(C(=O)N[C@@H]3CCCNC3)c2c1`, the Percent Effect is -2.76%.

`Cc1c(CN2CCc3[nH]cnc3C2C2CC2)[nH]c2ccc(F)cc12` (centres undefined): the Percent Effect is 3.62%.

Turning to `Cc1nc(COc2ccc(S(=O)(=O)N(C)C)cc2)sc1C`, the Percent Effect was determined as 5.76%.

As for `Cc1cc(COC(=O)[C@@H]2Cc3ccccc3CN2S(C)(=O)=O)no1`, the Percent Effect turned out to be 27.9%.

Consider `Cc1c(C(=O)NC2CCCOC2)nnn1-c1ccc(Cl)cc1F` (centres undefined), for which the Percent Effect is 0.0565%.

Turning to `CC(=O)Nc1ccc(CNC(=O)CNCc2sc(C)nc2C)cc1`, the Percent Effect turned out to be 3.71%.

Regarding `CCN1CCN(C(=O)C2CCOC2)c2ccccc21` (centres undefined), the Percent Effect is -4.37%.

Consider `COCC(C)NC(=O)c1sccc1-n1cnnn1` (centres undefined), for which the Percent Effect was 15.6%.

`CC(C)N1CCC(CC(=O)NCCc2cc(O)ncn2)CC1`: the Percent Effect was -10.1%.

For the compound `O=C(CCCN1CCCCC1)NC(C(=O)O)c1cccc(F)c1` (centres undefined), the Percent Effect was determined as 14.7%.

Regarding `CS(=O)(=O)Cc1noc(CN(Cc2ccco2)c2ccccc2)n1`, the Percent Effect amounted to 3.02%.

For the compound `COc1ccc(C)c(NC(=O)NCc2ncnn2C)c1`, the Percent Effect is -3.74%.

As to `Cc1n[nH]c(C)c1CCNC(=O)Nc1ccc(S(C)(=O)=O)cc1`, the Percent Effect was 4.13%.

Consider `O=C(c1cncc(NCC2COc3ccccc3C2)n1)N1CCCCC1` (centres undefined), for which the Percent Effect came out at 16.5%.

`Cc1nnc(CN(C)CC(=O)N2CCCC(C)CC2)n1C` (centres undefined): the Percent Effect is 0.221%.

Turning to `CC1CCN(c2ccc(C(=O)N3CCCC3c3nncn3C)cn2)CC1` (centres undefined), the Percent Effect is -4.84%.

Regarding `O=C(c1cnnn1-c1ccccc1)N1CCCC(c2ccn[nH]2)C1` (centres undefined), the Percent Effect was -5.43%.

As for `Cc1nc(CN2CCN(c3cc(CCN)ncn3)CC2)cs1`, the Percent Effect was -0.86%.

For the compound `Cc1nn(C)c(Cl)c1C(=O)NCC1(C(N)=O)CCOCC1`, the Percent Effect was -1.15%.

Turning to `Cc1noc(C)c1CCc1nc(C2CCOC2)no1` (centres undefined), the Percent Effect was -7.75%.

As to `CCOC(=O)C1(O)CCN(C(=O)Nc2ccc(CC)cc2)CC1`, the Percent Effect stood at 0.524%.

Consider `CCc1nc(C)c(CN2CCOC(CCCC(C)C)C2)[nH]1` (centres undefined), for which the Percent Effect is -6.7%.

In the case of `O=C1NCCN(C(=O)CN2CCOC2=O)C1c1cccc(F)c1` (centres undefined), the Percent Effect was -8.21%.
